Source: the supplement of paper PMC6555819

Legend:
Assay in all cases: PBM binding z-score (relative to random genomic background probes); higher = stronger binding; sequences stand for … in GC…GCGATTGACAGCGTAGAATGAAGG
[1] = system: PPARg:RXRa DBDmut IVT, anti-RXR (DBD mutation: RXRa K156A/R161A, NR concentration 270 nM, RXRa partner concentration 90 nM)
Summary of the method: (§1)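 Ligand-free nuclear receptor dimers were applied to custom Agilent 4×180K protein-binding microarrays whose double-stranded probes carried direct-repeat seeds, single-nucleotide variants, half-site ablations and random human genomic background sequences in 34-nt variable regions. Incubation lasted 1 h. Binding z-scores were computed against the random background probes from regression-normalized fluorescence.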

[2] = system: PPARg:RXRa IVT, anti-PPARg (NR concentration 270 nM, RXRa partner concentration 90 nM)
Summary of the method: as §1

[3] = system: PPARg DBDmut:RXRa IVT, anti-PPARg (DBD mutation: PPARg1 K132A/R137A, NR concentration 270 nM, RXRa partner concentration 90 nM)
Summary of the method: as §1

[4] = system: PPARg DBDmut IVT, anti-PPARg (DBD mutation: PPARg1 K132A/R137A, NR concentration 270 nM)
Summary of the method: as §1

[5] = system: PPARg homodimer (NR concentration 180 nM)
Summary of the method: as §1

[6] = system: PXR:RXRa (NR concentration 270 nM, RXRa partner concentration 90 nM)
Summary of the method: as §1

[7] = system: PXR homodimer (NR concentration 270 nM)
Summary of the method: as §1

[8] = system: RARa:RXR (NR concentration 270 nM, RXRa partner concentration 90 nM)
Summary of the method: as §1

[9] = system: RARa homodimer (NR concentration 270 nM)
Summary of the method: as §1

[10] = system: RARb:RXRa (NR concentration 270 nM, RXRa partner concentration 90 nM)
Summary of the method: as §1

Sequence	PBM binding z-score [1]	PBM binding z-score [2]	PBM binding z-score [3]	PBM binding z-score [4]	PBM binding z-score [5]	PBM binding z-score [6]	PBM binding z-score [7]	PBM binding z-score [8]	PBM binding z-score [9]	PBM binding z-score [10]
GGAACGAGGGCATTCGTGTTGATAGCATGGCGAT	3.27	2.25	-0.566	-0.299	0.242	0.774	0.237	0.37	-0.471	1.62
ACTTACGCGTCAACGAGGTTATAGCACGCGTATA	-0.0489	0.00944	0.527	-0.0395	0.374	1.04	-0.0402	1.15	0.181	0.516
GCAGACAGGTGAAACGCAGGTAACTCAGGGTGGC	0.989	0.639	-1.03	-0.587	-0.666	-0.437	-0.625	0.284	-0.853	0.575
ATCTCTAGGTAAGACTCAGTTCTGTGAAGAACGC	1.91	0.663	0.175	0.855	0.76	0.28	0.287	0.274	1.02	-0.117
TCTCGGAGGACACGAAAGGCCAGAGCTCGACATC	1.19	-0.0515	-0.613	-0.159	-0.541	-0.141	-0.472	0.327	-0.569	1.82
ACTAGCAGGCCAAGTTTGGGTCACACAAACAAAG	0.756	1.65	0.166	-0.339	0.789	1.07	-0.0733	1.95	-0.318	1.91
ATCGAAAGGTCGACGAGGTCAGTATACACCGTTT	1.29	2.59	1.42	0.928	2.73	5.77	9.23	5.2	1.54	4.56
CCTCGGAGTACAGAAGGTCAGAGCTGTCCGCTTT	0.368	-0.113	-0.995	-1.23	1.8	1.83	0.165	2.18	0.283	2.69
GGAACGAGGGCAAGTTGAGAGCAGAGTTTGATGG	3.69	2.7	0.19	-0.541	0.391	0.927	0.275	0.482	-0.172	2.74
CCTGCTAGGTCAGTGGTCAGCTAAAGCAGCTCGC	3.16	2.76	-1.08	-1.65	0.944	-0.0429	-0.667	0.509	-0.82	3.42
GCTAGTTGGTCAGTAAAAGGTCACAAACCGGTCG	0.812	2.83	-0.571	-0.0957	2.9	4.8	1.2	5.58	1.91	3.91
ATCTCTACGTAAAGTTCAGTGAAAGATCGATAGA	-0.332	0.634	1.64	1.55	1.75	1.93	1.97	1.39	1.12	3.02
TGTCAAAGTTAAAAGGTAACGTAAGTATCCACAC	-0.253	2.08	1.24	0.84	0.261	0.715	0.361	1.23	0.69	1.33
ACTAGCAGGCCAAGGGGCACTCAAGATTAGTCCG	0.959	1.41	0.105	-0.646	-0.02	-0.175	-0.332	-0.0268	-0.844	1.09
TAGCCTAGGTCAGATCGGGTCAGTATACGCTATA	0.599	2.06	-0.409	0.264	0.633	4.16	-0.399	2.21	-0.275	3.55
CCTCGGAGGACAGAAGGTCGGAGCTGTCCGCTTT	-0.473	-0.963	-1.7	-2.08	0.00885	-0.282	-0.764	-0.413	-0.449	1.12
ACGAGCAGGCCAAGGGTCACTCAAGATTAGTCCG	0.294	2.7	-0.273	-0.61	1.76	3.15	-0.226	4.01	0.319	3.69
GCTAGTTGGTCAGTACAAGGTCACACACCGGTCG	0.892	2.35	-0.0423	0.196	2.2	3.74	1.58	3.91	0.633	3.36
CCTTACGGGTCAAGGTTAAAGCACGGGTGGTACG	1.83	3.82	0.996	0.275	3.27	3.65	0.419	4.78	1.39	4.12
ACTAGCAGGCTAAGGGTCACTCAAGATTAGTCCG	0.414	3.12	0.0604	-0.126	1.94	3.45	-0.319	4.56	0.291	3.47
TCTTGTAGATCAATCGAGGTTAAGAAAGTGCGCT	1.91	1.31	0.666	0.595	0.306	2.74	0.235	1.75	0.262	0.661
CAAACTAGGTCAAGAGGTCAACGTCCGCTTCCCG	8.45	8.58	3.13	2.14	8.6	6.18	1.76	7.72	4.74	5.47
CCTGCTAGGTCATAGTCAGCTAATCTACAGTATG	3.96	3.31	0.51	0.574	1.15	1.16	-0.0222	1.73	0.243	3.54
